Source: PubChem BioAssay
STK33 kin inh = inhibitors of human STK33 kinase | ADP-Glo luminescence, MBP substrate | AID 2322 | inhibition, % at 12.5 µM | 0.44% of 27,000 active | Q9BYT3; in the data active = inhibition above about 20%; inconclusive = no clear call, values can overlap the other calls
Target sequence (Q9BYT3 whole entry, looked up): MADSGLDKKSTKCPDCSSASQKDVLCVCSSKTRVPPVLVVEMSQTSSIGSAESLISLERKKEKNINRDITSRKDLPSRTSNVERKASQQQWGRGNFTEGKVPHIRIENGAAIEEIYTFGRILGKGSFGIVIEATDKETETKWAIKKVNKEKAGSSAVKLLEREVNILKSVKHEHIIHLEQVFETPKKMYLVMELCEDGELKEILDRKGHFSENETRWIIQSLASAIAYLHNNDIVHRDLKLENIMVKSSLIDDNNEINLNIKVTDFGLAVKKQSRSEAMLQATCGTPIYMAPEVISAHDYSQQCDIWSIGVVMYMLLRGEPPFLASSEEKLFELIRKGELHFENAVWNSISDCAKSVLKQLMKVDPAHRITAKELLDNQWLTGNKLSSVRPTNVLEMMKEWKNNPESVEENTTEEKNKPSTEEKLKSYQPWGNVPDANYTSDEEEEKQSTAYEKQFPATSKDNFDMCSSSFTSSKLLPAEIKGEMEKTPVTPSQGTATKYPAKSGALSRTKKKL
NOMO-1 viab = STK33 inhibitor candidate reducing NOMO-1 cell viability | NOMO-1 AML viability, CellTiter-Glo luminescence, 72 h | inhibition, % (no concentration beside the values) | 7.5% of 37,000 active | AID 2330; in the data active = inhibition above about 80%; inconclusive = no clear call, values can overlap the other calls
p53 PUMA act = mutant p53 pathway reactivation. AID 624151. 1.5% of 28,000 active. SW480 PUMA-promoter luciferase. activation, % at 9.98 µM; in the data active = activation above about 52%; inconclusive = no clear call, values can overlap the other calls
MITF inh = MITF inhibition; TRPM1 promoter luciferase, luminescence, 24 h; inhibition, % (test concentration not listed); 0.28% of 37,000 active; in the data active = inhibition above about 85%; inconclusive = no clear call, values can overlap the other calls; inactive = below about 68%;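 also: human melanocyte line stably carrying TRPM1 promoter luciferase reporter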
Starred values were filed as active, the others as inactive; ? = inconclusive; / = no result shown. Shown is part of a subset that was picked to be rich in hits.

SMILES	STK33 kin inh	NOMO-1 viab	p53 PUMA act	MITF inh
C[C@H]1CN([C@@H](C)CO)C(=O)Cc2cc(NC(=O)Nc3ccc(C(F)(F)F)cc3)ccc2O[C@@H]1CN(C)Cc1ccc2c(c1)OCO2	0.8	5.3	/	-0.9
COc1cc2c(cc1-c1coc3c4c(ccc3c1=O)OC(C)(C)C=C4)OCO2	-4.1	86.9*	-31.2	-11.3
C[C@H]1CN([C@@H](C)CO)C(=O)c2cc(N(C)C)ccc2O[C@@H]1CN(C)Cc1ccc(C(=O)Nc2ccccc2N)cc1	/	111.9*	/	29.4
C[C@H](CO)N1C[C@H](C)[C@@H](CN(C)CC2CCCCC2)Oc2c(NC(=O)Nc3ccccc3)cccc2C1=O	/	?	/	22.0
CC(C)OC(=O)CSc1nc2c(cc1C#N)CCCCC2	5.3	-3.7	98.1*	-77.9
CCOC(=O)c1c(NC(=O)c2ccc(C)c(S(=O)(=O)N3CCCC3)c2)sc(C)c1C	-1.7	53.5	30.8	-5.1
Fc1ccc(Nc2nc3ccccc3nc2Nc2ccc(F)cc2)cc1	/	135.3*	/	34.6
COc1ccc(OCC(=O)Nc2cc(OC)ccc2OC)cc1	-1.3	/	11.0	/
C[C@H]1CC[C@@H]2[C@@H](C(=O)c3c(O)c([C@]4(O)CC[C@@H](O)[C@H]5O[C@H]54)c[nH]c3=O)[C@@H](C)C=C[C@H]2C1	-2.0	121.1*	/	74.3
O=C(CSc1nc2ccccc2c(=O)n1-c1ccc(Cl)cc1)Nc1ccc(Cl)c(Cl)c1	2.4	52.9	4.7	6.0
C[C@@H]1CN([C@H](C)CO)C(=O)Cc2cc(NC(=O)CCCCCC(=O)Nc3ccccc3N)ccc2O[C@H]1CN(C)Cc1ccc(Cl)c(Cl)c1	/	108.1*	/	9.6
C=C(C(=O)O[C@H]1C/C=C(/C)C[C@H](O)[C@H]2[C@H](C)C(=O)O[C@@H]2/C=C\1C)[C@@H]1CCC(=C)[C@@H]2C[C@H](O[C@@H]3O[C@H](COC(=O)CC(=O)O)[C@@H](O)[C@H](O)[C@H]3O)C(=C)[C@@H]2C1	-4.1	104.7*	/	1.7
Cc1ccc(S(=O)(=O)Nc2ccc3c(c2)CC(=O)N([C@H](C)CO)C[C@@H](C)[C@@H](CN(C)CC2CCCCC2)O3)cc1	1.2	97.0*	/	1.0
Cc1[nH]c2ccccc2c1C(c1ccccc1)N1CCN(C)CC1 (configuration not stated)	/	117.0*	/	55.8
O=C(CCc1ccc(O)cc1)c1c(O)cc(O)cc1O	35.2*	-13.6	/	0.1
CC(=O)Nc1cccc(NC(=O)CNc2ccc(C(F)(F)F)cc2[N+](=O)[O-])c1	4.4	-11.6	-12.5	6.7
CC(C)=CCc1c(O[C@@H]2O[C@H](CO)[C@@H](O)[C@H](O)[C@H]2O)cc(O)c2c1O[C@H](c1ccc(O)cc1)CC2=O	12.2	25.0	/	-2.0
COC(=O)C(CC(=O)c1ccc(Br)cc1)n1cncn1 (configuration not stated)	/	/	-6.5	/
O=S(=O)(NCc1nc2ccccc2[nH]1)c1ccc(Cl)c(Cl)c1	-0.3	/	17.4	/
Cc1ccc(-c2noc(CSc3nc(C)cc(C)n3)n2)cc1	0.6	14.8	63.3*	-18.1
C[C@@H]1CN([C@H](C)CO)C(=O)Cc2cc(NS(=O)(=O)c3ccccc3)ccc2O[C@@H]1CN(C)Cc1ccc(Oc2ccccc2)cc1	5.1	?	8.3	11.3
Cc1ccc(S(=O)(=O)Nc2ccc3c(c2)CC(=O)N([C@@H](C)CO)C[C@@H](C)[C@@H](CN(C)Cc2ccc(Oc4ccccc4)cc2)O3)cc1	-0.7	114.8*	/	40.6
COc1ccc(C(=O)c2oc3ccccc3c2NC(=O)COc2ccc(C)cc2)cc1	0.0	2.6	22.0	-44.7
CN(C)CCNc1nc2c(c(=O)n(C)c(=O)n2C)n1Cc1c(F)cccc1Cl	0.9	17.7	-5.0	-23.1
Cc1ccc(NC(=O)CSc2nnc(-c3ccc(Br)cc3)o2)cc1Cl	1.2	-15.5	46.2	-16.6
SMILES	STK33 kin inh	NOMO-1 viab	p53 PUMA act	MITF inh
CNCC(O)Cn1c2ccccc2c2ccccc21 (configuration not stated)	-5.2	7.0	21.2	-16.6
CC(C)(C)c1ccc(-c2cc3ccccn3c2)cc1	/	103.6*	/	-5.1
COc1ccc(OCC(=O)Nc2cc(-c3nc4ccccc4s3)ccc2C)cc1	5.5	4.6	30.4	-26.2
COc1ccc(C(Nc2ccccn2)c2cc(Cl)c3cccnc3c2O)cc1[N+](=O)[O-] (configuration not stated)	0.2	112.8*	-54.1	45.0
O=C(CSc1nc2ccccc2c(=O)[nH]1)Nc1ccccc1Cl	1.7	18.6	22.0	22.3
O=C(CSc1nc2sc3c(c2c(=O)n1Cc1ccccc1)CCCCC3)c1ccccc1	0.4	?	-12.0	4.4
C[C@@H]1CN([C@@H](C)CO)C(=O)c2cc(NC(=O)Cc3cn(C)c4ccccc34)ccc2O[C@@H]1CN(C)Cc1ccc(C(=O)Nc2ccccc2N)cc1	/	99.4*	/	0.2
COc1cc([C@@H]2c3cc4c(cc3[C@H](O)[C@H]3COC(=O)[C@H]23)OCO4)cc(OC)c1OC	0.5	112.8*	/	60.9
Cc1ccc(S(=O)(=O)Nc2ccc3c(c2)CC(=O)N([C@H](C)CO)C[C@H](C)[C@H](CN(C)Cc2ccc(Cl)c(Cl)c2)O3)cc1	4.7	99.8*	/	-13.9
C[C@@H]1CN([C@H](C)CO)C(=O)c2cccc(NC(=O)Nc3ccccc3)c2O[C@@H]1CN(C)CC1CCCCC1	/	10.7	/	6.2
Cc1cc(C(=O)Sc2cccc(C(F)(F)F)c2)nn1C(C)(C)C	-1.6	55.3	/	-16.9
CC1CC(=O)C2=C(CCC34OC23C(=O)c2cccc(O)c2C4O)C1 (configuration not stated)	-5.3	99.7*	-4.4	14.8
C[C@@H]1CN([C@H](C)CO)C(=O)Cc2cc(NS(=O)(=O)c3cccs3)ccc2O[C@H]1CN(C)Cc1ccc(C(=O)Nc2ccccc2N)cc1	/	71.0	/	-9.1
O=C1c2ccccc2C(=O)N1OS(=O)(=O)c1cccc2cccnc12	1.4	127.5*	-7.3	7.8
O=[N+]([O-])c1cccc(-c2nn(-c3ccccc3)cc2CNCc2ccccc2)c1	1.0	93.4*	2.4	-20.1
C[C@H]1CN([C@@H](C)CO)C(=O)c2cc(NC(=O)c3ccncc3)ccc2O[C@@H]1CN(C)Cc1ccc(C(=O)Nc2ccccc2N)cc1	/	-2.6	/	-8.0
C[C@H](CO)N1C[C@H](C)[C@H](CN(C)Cc2ccccc2)Oc2ccc(NC(=O)Nc3ccc(C(F)(F)F)cc3)cc2CC1=O	0.4	?	/	-1.4
COC(=O)C1=C(C)NC(C)=C(C(=O)OC)C1c1ccc(C(C)C)cc1	/	110.2*	/	-23.7
COc1cccc(-c2cc(NCc3ccc4c(c3)OCO4)nc(N)n2)c1	0.9	94.6*	-69.7	-0.8
COC(=O)c1cc(OC)c(OC)cc1NC(=O)COc1ccc2ccccc2c1Br	-2.8	-16.9	-7.2	-5.8
Cc1ccc(N(CC(N)=O)S(=O)(=O)c2ccc(F)cc2)cc1	1.5	-25.6	1.4	-2.7
Cn1cnnc1Sc1cc(C#N)c(C#N)cc1Sc1nncn1C	0.2	21.6	/	-4.3
O=C1c2cccc3cccc(c23)C(=O)N1CCCSc1n[nH]c(-c2ccc(F)cc2)n1	-3.6	25.8	55.4*	6.7
COc1cc(C(Nc2ccccn2)c2cc(Cl)c3cccnc3c2O)cc(I)c1O (configuration not stated)	0.4	25.2	-0.7	15.3
C[C@@H]1CN([C@@H](C)CO)C(=O)c2cccc(N(C)C)c2O[C@H]1CN(C)Cc1ccc(C(=O)Nc2ccccc2N)cc1	/	90.3*	/	-5.0
